PrP 5UTR inh – inhibition of PrP 5' UTR reporter expression. cell-based PrP 5' UTR mRNA reporter, plate reader. inhibition, % (no concentration beside the values). 0.35% of 340,000 active; in the data active = inhibition above about 52%
RecA splice inh – Mtb RecA intein splicing inhibitors, primary screen, biochemical, fluorescence, HTS; inhibition, % (concentration not given with the values); AID 2221, 2009; cell-free RecA intein splicing; Protein RecA (Mycobacterium tuberculosis (strain ATCC 25618 / H37Rv)), P9WHJ3; 0.75% of 290,000 active; in the data active = inhibition above about 30%
Target sequence (P9WHJ3 whole entry, looked up, canonical isoform): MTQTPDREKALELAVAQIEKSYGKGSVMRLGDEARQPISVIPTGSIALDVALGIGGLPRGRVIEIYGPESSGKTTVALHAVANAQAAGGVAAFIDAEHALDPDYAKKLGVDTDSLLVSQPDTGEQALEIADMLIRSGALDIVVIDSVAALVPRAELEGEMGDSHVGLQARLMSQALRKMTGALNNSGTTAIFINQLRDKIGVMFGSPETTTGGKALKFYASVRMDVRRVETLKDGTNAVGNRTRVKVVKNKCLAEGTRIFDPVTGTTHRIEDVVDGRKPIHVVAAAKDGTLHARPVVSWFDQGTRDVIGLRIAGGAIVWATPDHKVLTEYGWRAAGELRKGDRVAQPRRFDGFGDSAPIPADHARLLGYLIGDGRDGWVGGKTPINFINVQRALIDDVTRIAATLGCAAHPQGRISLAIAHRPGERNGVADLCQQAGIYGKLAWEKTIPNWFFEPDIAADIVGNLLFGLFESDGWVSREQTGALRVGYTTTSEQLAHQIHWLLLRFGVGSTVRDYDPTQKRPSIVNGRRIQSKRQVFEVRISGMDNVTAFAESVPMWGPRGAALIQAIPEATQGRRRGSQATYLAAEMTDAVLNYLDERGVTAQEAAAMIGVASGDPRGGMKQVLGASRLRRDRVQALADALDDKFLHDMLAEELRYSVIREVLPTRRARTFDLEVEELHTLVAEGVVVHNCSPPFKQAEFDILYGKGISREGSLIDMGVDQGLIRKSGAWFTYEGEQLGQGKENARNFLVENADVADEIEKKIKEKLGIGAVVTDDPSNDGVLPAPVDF
PfHsp40 rescue – rescue of yeast from PfHsp40 toxicity, primary screen, S. cerevisiae, ATP luminescence; S. cerevisiae expressing PfHsp40, growth rescue; growth rescue, % at 12.5 µM; 0.68% of 340,000 active; in the data active = growth rescue above about 28%, passing the limit was not always enough;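 also: yeast W303a lacking pdr1 and pdr3 grown in galactose medium; growth measured after three days at 30 °C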
PrPC TRFRET – inhibitors of human cell surface prion protein PrPC, primary screen, cell-based, TR-FRET; Major prion protein (Homo sapiens), P04156; TR-FRET read-out; inhibition, % at 13.8 µM; 0.43% of 370,000 active; AID 720596, 2013; in the data active = inhibition above about 24%
SSB-PriA inh – inhibitors of Klebsiella pneumoniae PriA binding to SSB C-terminal tail, primary screen, biochemical, AlphaScreen. PriA–SSB C-terminal tail interaction (Klebsiella pneumoniae). AlphaScreen SSBct-PriA binding, biotinylated peptide. inhibition, % at 33 µM. 0.6% of 430,000 active; in the data active = inhibition mostly above about 37%, no sharp cut-off; inactive = mostly below about 20%
BJeLR lethal – MLPCN primary cell-based screen for lethality selective to Ras in HRASV12 cells; inhibition, % (concentration not given with the values); AID 1554, 2009; BJeLR (HRASV12) viability, CellTiter-Glo ATP luminescence, 48 h; 0.17% of 300,000 active; in the data active = inhibition above about 50%
Large screens that a line does not name were inactive. Only some compounds are listed: those with a hit (about 1.9% of all), similar ones and a draw of the others.

Cc1cc(C)cc(OCC(=O)OC/C(O)=C(\C#N)c2nc3ccccc3[nH]2)c1	PfHsp40 rescue 28
CCC(=O)Nc1cc(C)nn1-c1nc(C)c(CC)c(=O)[nH]1	none (no result: PrP 5UTR inh, RecA splice inh, PfHsp40 rescue, PrPC TRFRET, BJeLR lethal)
COc1ccc(F)cc1S(=O)(=O)NC1CNC(=O)C1 (stereo unspecified)	none (no result: PrP 5UTR inh, RecA splice inh, PfHsp40 rescue, PrPC TRFRET, BJeLR lethal)
COc1ccc(Cl)cc1C(=O)NC1CCCC(OC(=O)Nc2ccccc2)C1 (stereo unspecified)	none (no result: PrP 5UTR inh, RecA splice inh, PfHsp40 rescue, PrPC TRFRET, BJeLR lethal)
NC(=O)c1cccc2ccccc12	none (no result: PrP 5UTR inh)
COc1ccccc1/C=C/C1(C(=O)NC2CCCC2)CC(=O)N1c1ccc(C)cc1 (stereo unspecified)	RecA splice inh 34
COc1ccc(C2c3ccc(O)cc3Oc3ncn4nc(-c5cccnc5)nc4c32)cc1OC (stereo unspecified)	none
O=C(NN=Cc1cnc(N2CCCCC2)s1)c1ccc(Cl)cc1	none (no result: PrP 5UTR inh, RecA splice inh, PfHsp40 rescue, PrPC TRFRET, BJeLR lethal)
COc1ccc(Nc2ccc(C(F)(F)F)cc2[N+](=O)[O-])cn1	SSB-PriA inh 46
O=C(Nc1nc(-c2ccccn2)cs1)c1ccc(=O)[nH]c1	SSB-PriA inh 95 (no result: PrP 5UTR inh, RecA splice inh, PfHsp40 rescue, PrPC TRFRET, BJeLR lethal)
O=c1[nH]c2ccc(S(=O)(=O)Nc3cccc(Cl)c3)cc2[nH]1	none (no result: PrP 5UTR inh, RecA splice inh, PfHsp40 rescue, PrPC TRFRET, BJeLR lethal)
O=[N+]([O-])c1ccc(N2CCCC2)cc1N1CCN(c2ccccc2)CC1	SSB-PriA inh 84 (no result: PrP 5UTR inh, RecA splice inh, PfHsp40 rescue, PrPC TRFRET, BJeLR lethal)
COC(CNC(=O)c1cccnc1)OC	none
Cc1cc(C(=O)Nc2nc(-c3ccccn3)cs2)no1	SSB-PriA inh 75 (no result: PrP 5UTR inh, RecA splice inh, PfHsp40 rescue, PrPC TRFRET, BJeLR lethal)
Nc1nc(-c2ccccn2)ns1	none (no result: PrP 5UTR inh, RecA splice inh, PfHsp40 rescue, PrPC TRFRET, BJeLR lethal)
CCCN1CCCc2cc(CCNC(=O)COc3ccc(F)cc3)ccc21	SSB-PriA inh 78 (no result: PrP 5UTR inh, RecA splice inh, PfHsp40 rescue, PrPC TRFRET, BJeLR lethal)
CC12CCC(C(=O)O)(C/C1=N/Nc1ccccc1)C2(C)C (stereo unspecified)	none (no result: PrP 5UTR inh, RecA splice inh, PfHsp40 rescue, PrPC TRFRET, BJeLR lethal)
COc1cn(CC(=O)NCc2ccc(F)cc2)c(CN2CCN(C(=O)c3ccco3)CC2)cc1=O	none (no result: PrP 5UTR inh, RecA splice inh, PfHsp40 rescue, PrPC TRFRET, BJeLR lethal)
CCCCOc1ccc(C2C3CN(C(=O)OCC)CC=C3C(C#N)=C(N)C2(C#N)C#N)cc1OC (stereo unspecified)	RecA splice inh 33
COc1ccc(-c2ccnc(SCC(=O)N3CCN(c4ccccc4)CC3)n2)cc1	PfHsp40 rescue 105
CC1(CC(=O)NN=Cc2cc([N+](=O)[O-])c(O)cc2O)OCCO1	none (no result: PrP 5UTR inh, RecA splice inh, PfHsp40 rescue, PrPC TRFRET, BJeLR lethal)
COc1ccc2nc(-c3ccccn3)[nH]c2c1	none
O=C(CN1C(=O)/C(=C2/SC(=S)N(CCS(=O)(=O)O)C2=O)c2ccccc21)Nc1cccc(C(F)(F)F)c1	none (no result: RecA splice inh, BJeLR lethal)
O=C(CCCCn1c(=O)c2ccccc2n(CC(=O)NC2CCCCC2)c1=O)NC1CCCCC1	none (no result: PrP 5UTR inh, RecA splice inh, PfHsp40 rescue, PrPC TRFRET, BJeLR lethal)
Nc1ccccc1-c1n[nH]c(-c2ccccn2)n1	SSB-PriA inh 107 (no result: PrP 5UTR inh, RecA splice inh, PfHsp40 rescue, PrPC TRFRET, BJeLR lethal)
O=C(Nc1nc(-c2ccccn2)cs1)c1cc(-c2ccco2)[nH]n1	SSB-PriA inh 66 (no result: PrP 5UTR inh, RecA splice inh, PfHsp40 rescue, PrPC TRFRET, BJeLR lethal)
Cc1ccc(C)n1CC(=O)Nc1nc(-c2ccccn2)cs1	SSB-PriA inh 100 (no result: PrP 5UTR inh, RecA splice inh, PfHsp40 rescue, PrPC TRFRET, BJeLR lethal)
CN(C)S(=O)(=O)c1ccc(C(=O)NCc2cc(-c3ccco3)n(C)n2)cc1	none (no result: PrP 5UTR inh, RecA splice inh, PfHsp40 rescue, PrPC TRFRET, BJeLR lethal)
COc1ccccc1NC(=O)CSc1nnc(-c2cccc(C)c2)n1Cc1ccco1	SSB-PriA inh 59 (no result: PrP 5UTR inh, RecA splice inh, PfHsp40 rescue, PrPC TRFRET, BJeLR lethal)
O=S(=O)(NCCCn1ccnc1-c1ccccc1)c1cccc(C(F)(F)F)c1	none (no result: PrP 5UTR inh, RecA splice inh, PfHsp40 rescue, PrPC TRFRET, BJeLR lethal)
O=C(NC1CCCCC1)N(Cc1cnc2ccccn12)c1ccccc1	none (no result: PrP 5UTR inh, RecA splice inh, PfHsp40 rescue, PrPC TRFRET, BJeLR lethal)
CC1=NNC(=O)C1Cc1ccc(F)cc1 (stereo unspecified)	RecA splice inh 97
CCS(=O)(=O)c1ccc(-c2ccc(NS(=O)(=O)c3cccc(Cl)c3Cl)cc2)nn1	none (no result: PrP 5UTR inh, RecA splice inh, PfHsp40 rescue, PrPC TRFRET, BJeLR lethal)
COc1cc2c(cc1OC)CN(C(=O)c1ccc([N+](=O)[O-])o1)CC2	PfHsp40 rescue 63
COc1ccc(OC)c(C=NNC(=O)CN2CCSCC2)c1	none (no result: PrP 5UTR inh, RecA splice inh, PfHsp40 rescue, PrPC TRFRET, BJeLR lethal)
O=C1Nc2ccc(Br)cc2/C1=C/C(=O)c1ccc2c(c1)OCO2	RecA splice inh 49
NNc1ccc2c(C(F)(F)F)cc(C(F)(F)F)nc2n1	none
Cc1ccc(C2=NN(C(=O)CCC(=O)O)C(Cc3cc4cccc(C)c4[nH]c3=O)C2)cc1 (stereo unspecified)	none (no result: PrP 5UTR inh, RecA splice inh, PfHsp40 rescue, PrPC TRFRET, BJeLR lethal)
Cc1cc(NS(=O)(=O)c2ccc(NC(=O)CSc3nnc(-c4ccco4)n3Cc3ccco3)cc2)nc(C)n1	PfHsp40 rescue 54
Cc1cc(NS(=O)(=O)c2ccc(NC(=O)[C@H](C)n3nc(-n4cccn4)ccc3=O)cc2)nc(C)n1	none (no result: PrP 5UTR inh, RecA splice inh, PfHsp40 rescue, PrPC TRFRET, BJeLR lethal)
Cc1ccc(C)c(NC(=S)Nc2ncccc2C)c1	SSB-PriA inh 40
COc1ccc(CNC(=O)C(=O)Nc2ccc(C(N)=O)cc2)cc1	none (no result: PrP 5UTR inh, RecA splice inh, PfHsp40 rescue, PrPC TRFRET, BJeLR lethal)
